From the supplement of paper PMC10498489
Screen size: about 2,300 compounds; about 330 (14%) showed activity. Only a sample is shown. Values without a mark were called inactive.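 The calls were made as follows: active = median modified Z-score above 1.96; inactive = 1.96 or below.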

These compounds were tested on HepG2 Srxn1-GFP reporter cells (+30 nM CDDO-Me) (assay: Srxn1-GFP intensity median modified Z-score relative to plate median; higher = stronger NRF2 / oxidative stress reporter activation, active = hit call of the paper). Settings: 10 µM; exposure time: 24h.
Method in brief: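 The modified Z-score of GFP intensity was computed per plate, and the median over replicates is reported. HepG2 Srxn1-GFP BAC reporter cells in three replicate plates were treated for 24 h with compound at 10 μM plus an NRF2 activator at 30 nM (≤0.1% DMSO). Per-cell cytoplasmic GFP came from confocal images, excluding those with under 100 cells, and scaling used 1.4826 × median absolute deviation.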

Structure (SMILES)	Srxn1-GFP intensity median modified Z-score
O=c1c(O)c(-c2ccc(O)c(O)c2)oc2c(O[C@@H]3O[C@H](CO)[C@H](O)[C@@H](O)[C@H]3O)c(O)cc(O)c12 [euspeclibcmpd1755]	-0.613
CC1(C)CC[C@]2(C(=O)O)CC[C@]3(C)C(=CCC4[C@@]5(C)CC[C@H](O)[C@@](C)(CO)C5CC[C@]43C)C2C1 (stereo not given in full) [euspeclibcmpd1554]	-0.176
S=c1[nH]cnc2[nH]cnc12 [euspeclibcmpd183]	59.5 (active)
CCC(C)CCCCC(=O)NC(CCN)C(=O)NC(C(=O)NC(CCN)C(=O)NC1CCNC(=O)C(C(C)O)NC(=O)C(CCN)NC(=O)C(CCN)NC(=O)C(CC(C)C)NC(=O)C(Cc2ccccc2)NC(=O)C(CCN)NC1=O)C(C)O (stereo not given) [euspeclibcmpd239]	0.328
CC(=O)OCC(=O)[C@@]1(O)CCC2C3CC=C4CC(=O)C=C[C@]4(C)[C@@]3(Cl)[C@@H](Cl)C[C@@]21C (stereo not given in full) [euspeclibcmpd1222]	-0.43
CCCc1nn(C)c2c(=O)nc(-c3cc(S(=O)(=O)N4CCN(C)CC4)ccc3OCC)[nH]c12 [euspeclibcmpd1008]	-0.649
C=CCCCCCCCCC(=O)O [euspeclibcmpd2049]	0.331
C=CCCCCCCCCCCCC(O)CC(O)CO (stereo not given) [euspeclibcmpd2211]	2.24 (active)
CCCSc1ccc2[nH]c(=NC(=O)OC)[nH]c2c1 [euspeclibcmpd630]	3.71 (active)
CCCCc1c(O)n(-c2ccccc2)n(-c2ccccc2)c1=O [euspeclibcmpd235]	0.115
C[N+](C)(C)CCOP(=O)(O)OP(=O)(O)OC[C@H]1OC(n2ccc(=N)[nH]c2=O)[C@H](O)[C@@H]1O (stereo not given in full) [euspeclibcmpd812]	-0.665
O=C(OCc1ccccc1)c1ccccc1 [euspeclibcmpd510]	0.252
CCN(CC)CCOC(=O)C(Cc1cccc2ccccc12)CC1CCCO1 (stereo not given) [euspeclibcmpd577]	3.61 (active)
C=CCCCCCCCCCCCC(O)CC(O)CO (stereo not given) [euspeclibcmpd1371]	1.62
O=c1oc2cc(O)ccc2s1 [euspeclibcmpd1146]	5.96 (active)
CC1=C(/C=C/C(C)=C/C=C/C(C)=C/C=C/C=C(C)/C=C/C=C(C)/C=C/C2=C(C)CCCC2(C)C)C(C)(C)CCC1 [euspeclibcmpd256]	1.65
COc1ccc2c(c1)c(CC(=O)OC/C=C/Cl)c(C)n2C(=O)c1ccc(Cl)cc1	0.367
COc1ccc(-c2oc3ccccc3c(=O)c2OC)cc1 [euspeclibcmpd1341]	0.287
OCCN1CCN(CCCN2c3ccccc3Sc3ccc(Cl)cc32)CC1 [euspeclibcmpd640]	-1.43
CCN(CC)CCNC(=O)c1ccc(I)cc1	0.454
CC(C)(C)O[C@H]1C[C@@H](O)C1	1.93
CCN(CC)CCCC(C)N=c1cc[nH]c2cc(Cl)ccc12 (stereo not given) [euspeclibcmpd325]	-0.157
CCCCCCCCCCCCC[N+](C)(C)Cc1ccccc1 [euspeclibcmpd590]	3.29 (active)
COc1ccc2c(c1)O[C@H]1c3ccc(OC)cc3OC[C@@H]21 [euspeclibcmpd1733]	-0.45
N=c1[nH]c(=O)c2[nH]c(=O)cnc2[nH]1 [euspeclibcmpd1707]	-0.214
